Candida biofilm = kills Candida albicans biofilms; inhibition, % at 6 µM; C. albicans biofilm + clotrimazole, Alamar Blue; actives 0.14% (n = 85,000);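 active = inhibition above 20%; inactive = inhibition below 20%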;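 note: preformed 24 hr biofilms exposed to compound for 48 hr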
HUVEC tox IL1B = toxic to HUVEC cells under IL-1B stimulation; HUVEC cell count loss, Hoechst imaging, IL-1B stimulated; cell count reduction, % at 2 µM; actives 0.41% (n = 94,000); AID 845;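 active = cell count reduction more than 3 SD above the screen-wide mean, cut at about 70% in these data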
NFkB transloc pot = enhances IL-1B driven NFkB nuclear translocation. HUVEC IL-1B NFkB p65 nuclear translocation imaging. AID 819. activation, % at 2 µM. actives 0.3% (n = 94,000);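 active = activation above 40%, about the mean plus 3 SD, also judged a hit on visual image review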;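 note: percent activation is computed from the nuclear over cytoplasmic p65 intensity ratio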
NFkB transloc inh = blocks IL-1B driven NFkB nuclear translocation in HUVEC cells; actives 0.43% (n = 94,000); inhibition, % at 2 µM; HUVEC IL-1B NFkB p65 nuclear translocation imaging; AID 796;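 active = inhibition above about 30% together with a positive call from visual inspection of the well image, limit read from the data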;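 note: nuclear over cytoplasmic p65 intensity ratio measured by imaging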
EphB4 ephrin blk = EphB4-ephrin-B2 interaction antagonism | actives 0.15% (n = 97,000) | EphB4 LBD / TNYL-RAW-Alexa532 peptide, fluorescence polarization | inhibition, % at 7 µM;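 active = inhibition above the screen-wide mean inhibition plus 3 SD, cut at about 15% in these data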
Large screens that a line does not name were inactive. Sampled rows, rich in hits. Any-hit rate of the full collection: about 1.1%.

CC(C)(C)NC(=O)C(c1ccsc1)N(CCc1ccccc1)C(=O)Cn1nnc2ccccc21 (stereo not given)	NFkB transloc inh 57.5 (no result: Candida biofilm)
Cc1c(C(=O)OC(C)C)[nH]c2c1C(=O)CC(C)(C)C2	HUVEC tox IL1B 87.3, NFkB transloc inh 95.9
O=C(CSc1ccc2nnc(-c3cccs3)n2n1)N1CCOCC1	none (no result: HUVEC tox IL1B, NFkB transloc pot, NFkB transloc inh, EphB4 ephrin blk)
CC(NCc1ccccc1)C1COc2ccccc2O1 (stereo not given)	NFkB transloc pot 49.1
CC(C)N(CCCNC(=O)C1CCN(S(=O)(=O)N2CCOCC2)CC1)Cc1ccccc1	none
Cc1cc(C)c(S(=O)(=O)N(C)CC(N)=O)c(C)c1	none
COc1ccc(C(CC(=O)c2ccccc2)S(=O)(=O)c2ccc(C)cc2)cc1 (stereo not given)	NFkB transloc pot 69.2 (no result: Candida biofilm)
N=c1c(C(=O)NC2CCCCC2)cc2c(=O)n3ccccc3nc2n1CCN1CCOCC1	none (no result: HUVEC tox IL1B, NFkB transloc pot, NFkB transloc inh, EphB4 ephrin blk)
Cc1cc(=O)oc(C)c1C(=O)OCC(=O)c1ccc(Br)cc1	none
COc1ccc(OC)c(S(=O)(=O)n2nnc3cc(Cl)ccc32)c1	none
Cc1ccc(S(=O)(=O)c2c(COC(=O)c3ccc(Cl)cc3)c(-c3ccccc3)nn2C)cc1	none (no result: HUVEC tox IL1B, NFkB transloc pot, NFkB transloc inh)
CNC(=O)c1sc(-c2ccc(Cl)cc2)nc1C	HUVEC tox IL1B 75.2
Cc1ccc(C(=C2C3C=CC2C2C(=O)NC(=O)C32)c2ccc(C)cc2)cc1 (stereo not given)	none
CCOc1cc(C2C(C(=O)c3ccc(C)o3)=C(O)C(=O)N2CCc2ccccc2)ccc1O (stereo not given)	NFkB transloc inh 47.2
CCc1ccc(C(=O)Cn2ncc(Cl)c(Cl)c2=O)cc1	NFkB transloc inh 55.9
O=C(c1cccc(F)c1)N1CCN(Cc2ccco2)CC1	NFkB transloc pot 40.5
O=C(CCCOc1ccc(Cl)cc1)Nc1nncs1	NFkB transloc pot 43.0
CCOc1ccc(NC(=O)CN2C(=O)C3CC=CCC3C2=O)cc1 (stereo not given)	HUVEC tox IL1B 93.3
C/C(=C\c1ccccc1)CN1CCC(C(=O)N2CCC(C)CC2)CC1	NFkB transloc pot 46.0
COC(=O)c1sccc1NC(=O)c1sccc1C	HUVEC tox IL1B 94.1
C#CCOc1ccc(Cl)cc1/C=N/O	none (no result: Candida biofilm)
NC1=NC(=O)CC(C(=O)NCCc2ccccc2)S1 (stereo not given)	NFkB transloc inh 47
CCc1cccc(CC)c1NC(=O)CN1CC(C)SC1=NC1CCCCC1 (stereo not given)	none
CCOc1ccc(CCNC(=O)CCN2C(=O)COc3ccccc32)cc1OCC	none
O=C(CSCc1ccc(Cl)cc1)NCC1CCCO1 (stereo not given)	none
O=C(CN1CCN(c2ccccn2)CC1)Nc1ccccc1	NFkB transloc pot 40.5
CCCc1ccc(Oc2cc(N3CCOCC3)nc(-c3ccccc3)n2)cc1	none (no result: Candida biofilm)
Clc1ccc(OCCCCSc2ncccn2)cc1	none
Cc1ccc(CNC(=O)C(Cc2ccccc2)NS(=O)(=O)c2cccs2)cc1 (stereo not given)	NFkB transloc inh 32.9
CCOC(=O)C1CCN(S(=O)(=O)Cc2ccccc2)C1=O (stereo not given)	EphB4 ephrin blk 15
O=C(c1cc2ccccc2o1)N1CCN(c2ccccc2Cl)CC1	HUVEC tox IL1B 92.8
CCOC(=O)CCc1c(C)c2c(C)nn(-c3ccccc3)c2[nH]c1=O	NFkB transloc inh 32 (no result: Candida biofilm)
CCCOc1ccc(OCCSc2ncccn2)cc1	NFkB transloc pot 43.8
O=C(CSc1ccc2nnc(-c3ccc(Cl)cc3)n2n1)N1CCN(c2ccccc2)CC1	none (no result: HUVEC tox IL1B, NFkB transloc pot, NFkB transloc inh, EphB4 ephrin blk)
CCOc1ccc(N(CC(=O)Nc2cccc(OC)c2)S(=O)(=O)c2c(C)noc2C)cc1	NFkB transloc inh 49.5
CSc1ccc(-c2nnn(Cc3ccc(Br)cc3)n2)cc1	NFkB transloc pot 58
CC(=O)c1coc2ccc(OCCN3CCCCC3)cc12	NFkB transloc pot 43.0
Nc1nnnn1/N=C/c1cccc(OCc2ccccc2Cl)c1	none
COC(=O)CN1C(=O)CSc2ncccc21	NFkB transloc pot 52.0 (no result: Candida biofilm)
COc1ccc(CNC(C)C2COc3ccccc3O2)c(OC)c1 (stereo not given)	none
Cc1c(/C(O)=C2/C(=O)C(=O)N(CCN3CCOCC3)C2c2ccco2)cnn1-c1ccccc1 (stereo not given)	none (no result: HUVEC tox IL1B, NFkB transloc pot, NFkB transloc inh, EphB4 ephrin blk)
CC(=O)CC(c1ccccc1)S(=O)(=O)c1ccc(C)cc1 (stereo not given)	none (no result: Candida biofilm)
CCC(=O)NC(O)C(=O)c1ccc(C)cc1 (stereo not given)	NFkB transloc inh 32
CCOC(=O)c1c(-c2ccccc2)oc2cc(CN(C)C)c(O)c(CN(C)C)c12	none
O=c1oc2c3c4c(cc2cc1-c1nc2ccccc2[nH]1)CCCN4CCC3	none (no result: HUVEC tox IL1B, NFkB transloc pot, NFkB transloc inh, EphB4 ephrin blk)
COC(=O)c1ccc2c(c1)N(Cc1nc(-c3ccc(Cl)cc3)oc1C)C(=O)C1CCCN21 (stereo not given)	none (no result: HUVEC tox IL1B, NFkB transloc pot, NFkB transloc inh, EphB4 ephrin blk)
CC(=O)CCc1c(C)c2cccc(C)c2[nH]c1=O	none (no result: HUVEC tox IL1B, NFkB transloc pot, NFkB transloc inh, EphB4 ephrin blk)
CCCCOCCCNC(=O)c1ccc(OCC)cc1	none
N/C(Cc1cccs1)=N\OC(=O)COc1ccc(Br)cc1	NFkB transloc pot 60
Cc1ccc2nc(/C(C#N)=C\c3ccc([N+](=O)[O-])o3)[nH]c2c1	NFkB transloc inh 38 (no result: Candida biofilm)
CCC(C)(C)NC(=O)C(c1ccco1)N(C(=O)c1csnn1)c1cccc(F)c1 (stereo not given)	EphB4 ephrin blk 17.1
CCCCn1nnnc1NCc1ccc(OC)c(OC)c1	none
CCOC(=O)c1c(N)sc(C(O)(C(F)(F)F)C(F)(F)F)c1-c1ccccc1	Candida biofilm 82.2
O=C(NCc1cn2ccccc2n1)c1ccc(Br)o1	NFkB transloc inh 31.6
Cc1sc2c(c1C)c(=O)nc1scc(C)n12	none
COc1ccc(NS(=O)(=O)c2ccc(OCC(=O)N3CCOCC3)cc2)cc1	NFkB transloc inh 30.8
CCOC(=O)C1CCCN(C(=O)c2cc(Nc3ccc(OC)cc3)nc3ccccc23)C1 (stereo not given)	none
COc1ccc2c(c1)CCc1c(C(=O)Nc3ccc(OC)c(OC)c3)noc1-2	none
CCCn1c(CN(Cc2ccccc2)Cc2ccccc2)nc2c1c(=O)n(C)c(=O)n2C	Candida biofilm 24.7 (no result: HUVEC tox IL1B, NFkB transloc pot, NFkB transloc inh, EphB4 ephrin blk)
Cc1noc(-c2ccccc2OC(=O)c2ccccc2)n1	NFkB transloc pot 53.4
O=C(Oc1ccccc1-c1nnco1)c1ccccc1	none
CC(C)N(CCc1ccncc1)C(=O)Nc1ccc(F)cc1	none
CCOC(=O)N/N=C/c1ccc(C)o1	NFkB transloc inh 32.7 (no result: Candida biofilm)
Cc1ccn2c(C(=O)N/N=C\c3ccccc3[N+](=O)[O-])c(C)nc2c1	none (no result: Candida biofilm, HUVEC tox IL1B, NFkB transloc pot, NFkB transloc inh)
O=C1CC(C(=O)Nc2ccc(C(=O)N3CCOCC3)cc2)C2(CCCCC2)O1 (stereo not given)	HUVEC tox IL1B 90.0
CC(=O)Nc1ccc(NC(=O)CN2CCN(c3cccc(C(F)(F)F)c3)CC2)cc1	NFkB transloc inh 34.2 (no result: Candida biofilm)
Cc1ccc(C(=O)NCc2nnc(SCC(=O)Nc3sc4c(c3C#N)CCCC4)n2C)cc1	HUVEC tox IL1B 82.2
O=C(NCc1ccccn1)C(F)(F)C(F)(F)C(=O)NCc1ccccn1	none
COc1ccccc1CNC(=O)c1cc2c(=O)n(C)c3ccccc3c2n1C	none (no result: HUVEC tox IL1B, NFkB transloc pot, NFkB transloc inh, EphB4 ephrin blk)
COC(=O)Nc1ccc(S(=O)(=O)Nc2ccccc2F)cc1	none

Screening results (PubChem)
